PubChem BioAssay AID1159580 (chemical genetic matrix, 2015)
Values joined by “and” are separate entries in the source; they are usually repeats but may differ in a detail not shown here. Equal values may be shown once. Among all 5,500 compounds or so, about 2,000 (36%) were called active. Roughly 18% stayed inconclusive and do not appear here. The list shows a part of the results. A number with no mark means an inactive call. Cut-off read from the data, not from the text of the source: active = normalized growth mostly below about 0.91 (no sharp cut-off); inconclusive = no clear call, values can overlap the other calls; inactive = mostly above about 0.92.

Assay: chemical genetic growth profiling, strain panel (AID 1159580);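 note: tested at 20 µM; growth read once vehicle control cultures reached saturation at 30 °C; 1 = growth at the plate median or of vehicle wells; lower values mean less growth of the strain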
Details: S. cerevisiae deletion strains, growth OD

O=C1C=C2C(=CCOC2O)O1 (stereo unspecified)
normalized growth (locus YAL013W, strain DEP1, hits give low values): 0.922 | normalized growth (locus YAL021C, strain ccr4, hits give low values): 0.679 (active) | normalized growth (locus YAL026C, strain drs2, hits give low values): 0.644 (active) | normalized growth (locus YAL030W, strain snc1, hits give low values): 0.781 (active) | normalized growth (locus YBL061C, strain skt5, hits give low values): 0.796 (active) | normalized growth (locus YBR009C, strain hhf1, hits give low values): 0.71 (active) | normalized growth (locus YBR021W, strain FUR4, hits give low values): 0.762 (active) | normalized growth (locus YBR023C, strain chs3, hits give low values): 0.784 (active) | normalized growth (locus YBR171W, strain sec66, hits give low values): 0.672 (active) | normalized growth (locus YBR229C, strain ROT2, hits give low values): 0.991 | normalized growth (locus YBR231C, strain swc5, hits give low values): 0.73 (active) | normalized growth (locus YBR279W, strain paf1, hits give low values): 0.78 (active) | normalized growth (locus YCL011C, strain gbp2, hits give low values): 0.759 (active) | normalized growth (locus YCL016C, strain dcc1, hits give low values): 0.73 (active) | normalized growth (locus YCL029C, strain bik1, hits give low values): 0.913 | normalized growth (locus YCL069W, strain vba3, hits give low values): 0.752 (active) | normalized growth (locus YCR088W, strain abp1, hits give low values): 0.792 (active) | normalized growth (locus YDL005C, strain med2, hits give low values): 0.881 (active) | normalized growth (locus YDL035C, strain GPR1, hits give low values): 0.776 (active) | normalized growth (locus YDL040C, strain nat1, hits give low values): 0.887 (active) | normalized growth (locus YDL074C, strain BRE1, hits give low values): 0.678 (active) | normalized growth (locus YDL101C, strain DUN1, hits give low values): 0.851 (active) | normalized growth (locus YDL134C, strain PPH21, hits give low values): 0.9 | normalized growth (locus YDL185W, strain tfp1, hits give low values): 0.789 (active) | normalized growth (locus YDL192W, strain arf1, hits give low values): 0.789 (active) | normalized growth (locus YDR001C, strain nth1, hits give low values): 0.846 (active) | normalized growth (locus YDR069C, strain doa4, hits give low values): 0.652 (active) | normalized growth (locus YDR101C, strain arx1, hits give low values): 0.8 (active) | normalized growth (locus YDR137W, strain rgp1, hits give low values): 0.335 (active) | normalized growth (locus YDR150W, strain NUM1, hits give low values): 0.831 (active) | normalized growth (locus YDR159W, strain sac3, hits give low values): 0.847 (active) | normalized growth (locus YDR162C, strain NBP2, hits give low values): 0.258 (active) | normalized growth (locus YDR195W, strain ref2): 0.927 | normalized growth (locus YDR297W, strain sur2, hits give low values): 0.797 (active) | normalized growth (locus YDR318W, strain mcm21, hits give low values): 0.793 (active) | normalized growth (locus YDR334W, strain swr1, hits give low values): 0.845 (active) | normalized growth (locus YDR335W, strain msn5, hits give low values): 0.698 (active) | normalized growth (locus YDR388W, hits give low values): 0.864 (active) | normalized growth (locus YDR392W, strain spt3, hits give low values): 0.555 (active) | normalized growth (locus YDR502C, strain sam2, hits give low values): 0.763 (active) | normalized growth (locus YEL003W, strain gim4, hits give low values): 0.659 (active) | normalized growth (locus YEL037C, strain rad23, hits give low values): 0.82 (active) | normalized growth (locus YEL061C, strain CIN8 (second series), hits give low values): 0.759 (active) | normalized growth (locus YEL061C, strain CIN8, hits give low values): 0.848 (active) | normalized growth (locus YER015W, strain faa2, hits give low values): 0.635 (active) | normalized growth (locus YER016W, strain bim1, hits give low values): 0.833 (active) | normalized growth (locus YER110C, hits give low values): 0.597 (active) | normalized growth (locus YER111C, strain swi4, hits give low values): 0.938 | normalized growth (locus YER155C, strain BEM2 (second series), hits give low values): 0.303 (active) | normalized growth (locus YER155C, strain BEM2, hits give low values): 0.962 | normalized growth (locus YER167W, strain BCK2, hits give low values): 0.795 (active) | normalized growth (locus YFR010W, strain ubp6, hits give low values): 0.613 (active) | normalized growth (locus YGL078C, strain dbp3, hits give low values): 0.869 (active) | normalized growth (locus YGL086W, strain mad1, hits give low values): 0.806 (active) | normalized growth (locus YGL167C, strain pmr1, hits give low values): 0.846 (active) | normalized growth (locus YGL173C, strain kem1, hits give low values): 0.707 (active) | normalized growth (locus YGL227W, strain vid30, hits give low values): 0.843 (active) | normalized growth (locus YGL240W, strain doc1, hits give low values): 0.487 (active) | normalized growth (locus YGL248W, strain PDE1, hits give low values): 0.883 (active) | normalized growth (locus YGL253W, strain hxk2, hits give low values): 0.657 (active) | normalized growth (locus YGR078C, strain PAC10, hits give low values): 0.702 (active) | normalized growth (locus YGR135W, strain pre9, hits give low values): 0.784 (active) | normalized growth (locus YGR229C, strain SMI1, hits give low values): 0.366 (active) | normalized growth (locus YGR252W, strain gcn5, hits give low values): 0.462 (active) | normalized growth (locus YHR013C, strain ard1, hits give low values): 0.589 (active) | normalized growth (locus YHR027C, strain rpn1, hits give low values): 0.71 (active) | normalized growth (locus YHR030C, strain SLT2, hits give low values): 0.9 (active) and 0.845 (active) | normalized growth (locus YHR079C, strain IRE1 (second series), hits give low values): 0.858 (active) | normalized growth (locus YHR079C, strain IRE1, hits give low values): 0.84 (active) | normalized growth (locus YHR094C, strain hxt1, hits give low values): 0.948 | normalized growth (locus YHR129C, strain ARP1, hits give low values): 0.855 (active) | normalized growth (locus YHR142W, strain chs7, hits give low values): 0.684 (active) | normalized growth (locus YHR200W, strain rpn10, hits give low values): 0.91 (active) | normalized growth (locus YIL066C, strain RNR3, hits give low values): 0.776 (active) | normalized growth (locus YIL073C, strain SPO22, hits give low values): 0.5 (active) | normalized growth (locus YIL125W, strain kgd1, hits give low values): 0.886 (active) | normalized growth (locus YIR030C, strain dcg1, hits give low values): 0.911 (active) | normalized growth (locus YJL092W, strain hpr5, hits give low values): 0.744 (active) | normalized growth (locus YJL095W, strain BCK1 (second series), hits give low values): 0.833 (active) | normalized growth (locus YJL095W, strain BCK1, hits give low values): 0.795 (active) and 0.859 (active) | normalized growth (locus YJL115W, strain asf1, hits give low values): 0.961 | normalized growth (locus YJL129C, strain trk1, hits give low values): 0.769 (active) | normalized growth (locus YJL134W, strain LCB3, hits give low values): 0.961 | normalized growth (locus YJL154C, strain vps35, hits give low values): 0.859 (active) | normalized growth (locus YJL164C, strain tpk1, hits give low values): 0.757 (active) | normalized growth (locus YJL166W, strain qcr8, hits give low values): 0.667 (active) | normalized growth (locus YJL168C, strain set2, hits give low values): 0.939 | normalized growth (locus YJL187C, strain SWE1 (second series), hits give low values): 0.829 (active) | normalized growth (locus YJR043C, strain POL32, hits give low values): 0.882 | normalized growth (locus YJR066W, strain TOR1, hits give low values): 0.831 | normalized growth (locus YJR075W, strain HOC1, hits give low values): 0.805 (active)
